# Assay results from PMC9911399, “Two distinct binding modes provide the RNA-binding protein RbFox with extraordinary sequence specificity”.
# Positions count from the first letter of the chain named. Whole data set: some 16,000 sequences, median “ka relative to ugcaugu” near 0.0091, cut for the highest 2% near 0.032. This is one part of a sample in which the highest values are shown more often than they occur.
# T1: RBFOX1 RRM (Homo sapiens, UniProt Q9NWB1 109-208)
# T1 sequence: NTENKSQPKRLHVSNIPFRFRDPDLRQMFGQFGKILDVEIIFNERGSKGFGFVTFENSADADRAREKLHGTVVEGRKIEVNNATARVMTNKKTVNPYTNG
# B1: UUCCAAA (DNA:RNA)
# RNA: GGGAGACCGGAAUUCAGAUUGUCCUUCCAAAUUAAAUCCCGUCGUAGCCACCA
# DNA 1: CAATCTGAATTCCGGTCTCCC
# DNA 2: TGGTGGCTACGACGGGATT
# B2: GACAUUG (DNA:RNA)
# RNA: B1 RNA with U25G, U26A, C28A, A29U, A30U, A31G
# DNA 1: CAATCTGAATTCCGGTCTCCC
# DNA 2: TGGTGGCTACGACGGGATT
# B3: GCUAGUA (DNA:RNA)
# RNA: B1 RNA with U25G, U26C, C27U, C28A, A29G, A30U
# DNA 1: CAATCTGAATTCCGGTCTCCC
# DNA 2: TGGTGGCTACGACGGGATT
# B4: GCAAACC (DNA:RNA)
# RNA: B1 RNA with U25G, U26C, C27A, C28A, A30C, A31C
# DNA 1: CAATCTGAATTCCGGTCTCCC
# DNA 2: TGGTGGCTACGACGGGATT
# B5: GCGUGGG (DNA:RNA)
# RNA: GGGAGACCGGAAUUCAGAUUGUCCGCGUGGGUUAAAUCCCGUCGUAGCCACCA
# DNA 1: CAATCTGAATTCCGGTCTCCC
# DNA 2: TGGTGGCTACGACGGGATT
# B6: AGAAUCG (DNA:RNA)
# RNA: B5 RNA with G25A, C26G, G27A, U28A, G29U, G30C
# DNA 1: CAATCTGAATTCCGGTCTCCC
# DNA 2: TGGTGGCTACGACGGGATT
# B7: AAGCGGU (DNA:RNA)
# RNA: B5 RNA with G25A, C26A, U28C, G31U
# DNA 1: CAATCTGAATTCCGGTCTCCC
# DNA 2: TGGTGGCTACGACGGGATT
# B8: AAAGAAG (DNA:RNA)
# RNA: B1 RNA with U25A, U26A, C27A, C28G, A31G
# DNA 1: CAATCTGAATTCCGGTCTCCC
# DNA 2: TGGTGGCTACGACGGGATT
# B9: CGUCCGC (DNA:RNA)
# RNA: B5 RNA with G25C, C26G, G27U, U28C, G29C, G31C
# DNA 1: CAATCTGAATTCCGGTCTCCC
# DNA 2: TGGTGGCTACGACGGGATT
# B10: GUCCCGC (DNA:RNA)
# RNA: B1 RNA with U25G, A29C, A30G, A31C
# DNA 1: CAATCTGAATTCCGGTCTCCC
# DNA 2: TGGTGGCTACGACGGGATT
# B11: GCGCUUC (DNA:RNA)
# RNA: B5 RNA with U28C, G29U, G30U, G31C
# DNA 1: CAATCTGAATTCCGGTCTCCC
# DNA 2: TGGTGGCTACGACGGGATT
# B12: GCUUCCG (DNA:RNA)
# RNA: B5 RNA with G27U, G29C, G30C
# DNA 1: CAATCTGAATTCCGGTCTCCC
# DNA 2: TGGTGGCTACGACGGGATT
# B13: GCUUGUG (DNA:RNA)
# RNA: B5 RNA with G27U, G30U
# DNA 1: CAATCTGAATTCCGGTCTCCC
# DNA 2: TGGTGGCTACGACGGGATT
# B14: GCUUCUG (DNA:RNA)
# RNA: B5 RNA with G27U, G29C, G30U
# DNA 1: CAATCTGAATTCCGGTCTCCC
# DNA 2: TGGTGGCTACGACGGGATT
# B15: ACUGUGU (DNA:RNA)
# RNA: B5 RNA with G25A, G27U, U28G, G29U, G31U
# DNA 1: CAATCTGAATTCCGGTCTCCC
# DNA 2: TGGTGGCTACGACGGGATT
# B16: ACCCUUU (DNA:RNA)
# RNA: B1 RNA with U25A, U26C, A29U, A30U, A31U
# DNA 1: CAATCTGAATTCCGGTCTCCC
# DNA 2: TGGTGGCTACGACGGGATT
# B17: GACAGCA (DNA:RNA)
# RNA: B5 RNA with C26A, G27C, U28A, G30C, G31A
# DNA 1: CAATCTGAATTCCGGTCTCCC
# DNA 2: TGGTGGCTACGACGGGATT
# B18: GUGAAUA (DNA:RNA)
# RNA: B1 RNA with U25G, C27G, C28A, A30U
# DNA 1: CAATCTGAATTCCGGTCTCCC
# DNA 2: TGGTGGCTACGACGGGATT
# B19: UGGAGUU (DNA:RNA)
# RNA: B5 RNA with G25U, C26G, U28A, G30U, G31U
# DNA 1: CAATCTGAATTCCGGTCTCCC
# DNA 2: TGGTGGCTACGACGGGATT
# B20: UGGGAGU (DNA:RNA)
# RNA: B5 RNA with G25U, C26G, U28G, G29A, G31U
# DNA 1: CAATCTGAATTCCGGTCTCCC
# DNA 2: TGGTGGCTACGACGGGATT
# B21: CUGGAAG (DNA:RNA)
# RNA: B1 RNA with U25C, C27G, C28G, A31G
# DNA 1: CAATCTGAATTCCGGTCTCCC
# DNA 2: TGGTGGCTACGACGGGATT
# B22: UGGAAGU (DNA:RNA)
# RNA: B5 RNA with G25U, C26G, U28A, G29A, G31U
# DNA 1: CAATCTGAATTCCGGTCTCCC
# DNA 2: TGGTGGCTACGACGGGATT
# B23: UGGUGUU (DNA:RNA)
# RNA: B5 RNA with G25U, C26G, G30U, G31U
# DNA 1: CAATCTGAATTCCGGTCTCCC
# DNA 2: TGGTGGCTACGACGGGATT
# B24: UGGUGGG (DNA:RNA)
# RNA: B5 RNA with G25U, C26G
# DNA 1: CAATCTGAATTCCGGTCTCCC
# DNA 2: TGGTGGCTACGACGGGATT
# B25: UGGGUGU (DNA:RNA)
# RNA: B5 RNA with G25U, C26G, U28G, G29U, G31U
# DNA 1: CAATCTGAATTCCGGTCTCCC
# DNA 2: TGGTGGCTACGACGGGATT
# B26: UGGGGUG (DNA:RNA)
# RNA: B5 RNA with G25U, C26G, U28G, G30U
# DNA 1: CAATCTGAATTCCGGTCTCCC
# DNA 2: TGGTGGCTACGACGGGATT
# B27: UGGGAAG (DNA:RNA)
# RNA: B1 RNA with U26G, C27G, C28G, A31G
# DNA 1: CAATCTGAATTCCGGTCTCCC
# DNA 2: TGGTGGCTACGACGGGATT
# B28: UGGGGAG (DNA:RNA)
# RNA: B5 RNA with G25U, C26G, U28G, G30A
# DNA 1: CAATCTGAATTCCGGTCTCCC
# DNA 2: TGGTGGCTACGACGGGATT
# B29: UGGGGAA (DNA:RNA)
# RNA: B1 RNA with U26G, C27G, C28G, A29G
# DNA 1: CAATCTGAATTCCGGTCTCCC
# DNA 2: TGGTGGCTACGACGGGATT
# B30: CUGGUGU (DNA:RNA)
# RNA: B5 RNA with G25C, C26U, U28G, G29U, G31U
# DNA 1: CAATCTGAATTCCGGTCTCCC
# DNA 2: TGGTGGCTACGACGGGATT
# B31: UCGCAGG (DNA:RNA)
# RNA: B5 RNA with G25U, U28C, G29A
# DNA 1: CAATCTGAATTCCGGTCTCCC
# DNA 2: TGGTGGCTACGACGGGATT
# Target: T1, RBFOX1 RRM
# Experiment: EMSA; HiTS-Eq, 1 nM pool, 10 min; buffer printed only for the single-RNA assays: 10 mM Tris pH 7.5, 150 mM NaCl, 3.4 mM EDTA, 0.001% NP-40, 30 C
# Conditions: tags: His6 N-terminal (pET28a); label: 5' 32P
# How it was run: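 These values rest on relative association constants, computed from read-count changes of each RNA species versus the control reaction and normalised to the cognate motif. Reads came from free RNA recovered by 8% native PAGE after purified RbFox RRM (wild type or mutant) at increasing concentrations was equilibrated for 10 min in 50 µL with 1 nM of a 5′-radiolabelled pool with 7 randomized nucleotides and DNA-annealed flanks.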
row,Binder,binding signal
1,B1,0.00275 KA relative to UGCAUGU
2,B2,0.0146 KA relative to UGCAUGU
3,B3,0.0137 KA relative to UGCAUGU
4,B4,0.00398 KA relative to UGCAUGU
5,B5,0.0174 KA relative to UGCAUGU
6,B6,0.00981 KA relative to UGCAUGU
7,B7,0.00838 KA relative to UGCAUGU
8,B8,0.00539 KA relative to UGCAUGU
9,B9,0.00928 KA relative to UGCAUGU
10,B10,0.0018 KA relative to UGCAUGU
11,B11,0.0175 KA relative to UGCAUGU
12,B12,0.0121 KA relative to UGCAUGU
13,B13,0.0418 KA relative to UGCAUGU
14,B14,0.0318 KA relative to UGCAUGU
15,B15,0.016 KA relative to UGCAUGU
16,B16,0.00524 KA relative to UGCAUGU

row,Binder,binding signal
1,B17,0.0143 KA relative to UGCAUGU
2,B18,0.00781 KA relative to UGCAUGU
3,B19,0.0241 KA relative to UGCAUGU
4,B20,0.0357 KA relative to UGCAUGU
5,B21,0.0188 KA relative to UGCAUGU
6,B22,0.0205 KA relative to UGCAUGU
7,B23,0.0267 KA relative to UGCAUGU
8,B24,0.0153 KA relative to UGCAUGU
9,B25,0.0478 KA relative to UGCAUGU
10,B26,0.0422 KA relative to UGCAUGU
11,B27,0.0374 KA relative to UGCAUGU
12,B28,0.0199 KA relative to UGCAUGU
13,B29,0.0174 KA relative to UGCAUGU
14,B30,0.0254 KA relative to UGCAUGU
15,B31,0.0168 KA relative to UGCAUGU
